Screening results: PubChem, Broad Institute
The list is not random: actives were taken first. Their share in the collection is about 2.2%.
C2C12 statin = protects C2C12 myotubes from simvastatin toxicity; hit rate 0.78% among 330,000; rescue of ATP level, % at 7.49 µM; ATP luminescence, 48 h; scaled: DMSO 0, geranylgeraniol control 100;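 active means mean ATP rescue above about 67%, or every replicate alone reaching that limit, limit read from the data, passing the limit was not always enough; inconclusive means no clear call, values can overlap the other calls; inactive means mean under the limit and some replicate under it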;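 further: myotubes were challenged with 10 µM simvastatin during compound exposure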
DENV2 CPE = DENV2-induced cell death inhibition; DENV2-infected cells, cytopathic effect rescue, plate reader; CPE inhibition, % at 9.99 µM; hit rate 1.7% among 350,000; in the data active means CPE inhibition above about 20%, passing the limit was not always enough; inconclusive means no clear call, values can overlap the other calls; tested in BHK-21 cells;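 further: 0% = median of neutral control wells and 100% = median of positive control wells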
miR-122 sensor = inhibitors of miR-122 in Huh7 cells | Huh7 miR-122 Renilla luciferase sensor, 48 h; neutral wells = 0, positive control = 100 | activation (reporter increase), % at 12.5 µM | hit rate 0.3% among 340,000 | AID 602342;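 active means mean replicate activation score at least 90 and every replicate individually at or above 90; inconclusive means only one of the two criteria met; inactive means neither criterion met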;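 further: higher luciferase means less miR-122 activity so hits act as miR-122 inhibitors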
PvdQ inh = P. aeruginosa PvdQ acylase inhibition | hit rate 0.063% among 340,000 | AID 488965 | inhibition, % at 10 µM | purified PvdQ acylase, fluorescence plate reader; in the data active means inhibition above about 30%, passing the limit was not always enough; inconclusive means no clear call, values can overlap the other calls;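 further: 0% = vehicle neutral wells and 100% = reference inhibitor wells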
PGC1a acetyl inh = modulators of PGC1a acetylation; U2OS PGC1a acetylation, AlphaScreen anti-acetyl-lysine; with virally co-expressed GCN5 acetyltransferase; inhibition, % at 15.6 µM; hit rate 0.17% among 350,000; AID 651687;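 active means every replicate shows inhibition of at least 40%; inconclusive means mean inhibition at least 40% but some replicate below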;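 further: 0% = neutral control wells and 100% = positive control wells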
* hit, by the source's call; ? = inconclusive; · = not tested or not shown; [ ] = remark or other dose.

SMILES	C2C12 statin	DENV2 CPE	miR-122 sensor	PvdQ inh	PGC1a acetyl inh
CC/C(=N\NC(=O)c1ccc2c(c1)OCO2)c1ccccc1	15.2	33.1*	·	-13.7	·
COc1ccc2c3c([nH]c2c1)[C@@H](CO)N(C(=O)Nc1ccc(F)cc1)CC31CN(Cc2ccc(F)cc2)C1	·	31.8*	·	·	·
Cc1cccc(-c2ccc([C@@H]3[C@H]4CN(Cc5cncnc5)CCCCN4[C@H]3CO)cc2)c1	-4.8	-10.6	0.9[16.7 µM]	·	-5.8
O=C(NCC1CC1)c1cc([N+](=O)[O-])cc([N+](=O)[O-])c1	8.8	4.3	·	67.9*	·
COc1ccc(NC(=O)Nc2ccc3c(c2)C(=O)N([C@H](C)CO)C[C@@H](C)[C@H](CN(C)S(=O)(=O)c2ccc(Cl)cc2)O3)cc1	·	68.4*	-3.8[16.7 µM]	·	-5.3
COc1ccc(NC(=O)CNC(=O)c2cccs2)cc1Cl	-36.9	-1.3	-6.1	1.4	2.5
COc1cc(NS(=O)(=O)c2cc(C)ccc2OC)c(OC)cc1Cl	14.7	·	69.4	-13.0	-18.8
C[C@@H]1CN([C@@H](C)CO)C(=O)c2cc(NC(=O)Nc3cccc4ccccc34)ccc2O[C@@H](C)CCCCO[C@H]1CN(C)C(=O)NC1CCCCC1	8.9	-1.9	-2.2[16.7 µM]	·	?
CO[C@H]1CN(C)C(=O)c2cc(NC(=O)c3ccc(F)cc3)ccc2OC[C@@H](C)N(Cc2cocn2)C[C@@H]1C	8.3	·	·	·	-2.4
CCC(=O)N1CCN(c2ccc(NC(=O)c3ccco3)cc2)CC1	94.8*	·	-2.1	-1.4	-6.5
C[C@@H]1CCCCO[C@@H](CN(C)Cc2ccc(C(F)(F)F)cc2)[C@@H](C)CN([C@H](C)CO)C(=O)c2cc(NC(=O)c3ccccc3)ccc2O1	·	25.1*	21.0[16.7 µM]	·	-8.9
CO[C@H]1/C=C/O[C@@]2(C)Oc3c(C)c(O)c4c(O)c(c5c(c4c3C2=O)NC2(CCN(CC(C)C)CC2)N=5)=NC(=O)/C(C)=C\C=C\[C@H](C)[C@H](O)[C@@H](C)[C@@H](O)[C@@H](C)[C@H](OC(C)=O)[C@@H]1C	-34.5	109.7*	-10.2	14.4	-5.0
Cc1noc(C)c1NC(=O)Nc1ccc2c(c1)C(=O)N([C@@H](C)CO)C[C@@H](C)[C@H](CN(C)S(=O)(=O)c1c(C)noc1C)OCCCC[C@@H](C)O2	76.7*	-11.6	8.7[16.7 µM]	·	0.3
O=C(Nc1cccc(-n2cnnn2)c1)c1cc2ccccc2o1	5.3	-0.7	·	-13.2	·
COCC(=O)Nc1ccc2c(c1)C(=O)N(C)C[C@H](OC)[C@@H](C)CN(C(C)=O)[C@H](C)CO2	19.0	3.7	5.4[16.7 µM]	·	-4.6
Cc1ccc(S(=O)(=O)Nc2ccc3c(c2)C(=O)N([C@@H](C)CO)C[C@H](C)[C@@H](CN(C)S(=O)(=O)c2cn(C)cn2)O3)cc1	19.6	-3.3	7.1[16.7 µM]	·	-1.6
Cc1ccc(-c2nn(-c3ccccc3)cc2CO)cc1	-4.1	3.3	-6.9	-17.6	16.1
CNC[C@@H]1Oc2ccc(NS(C)(=O)=O)cc2C(=O)N([C@H](C)CO)C[C@@H]1C	-7.7	-1.9	2.3[16.7 µM]	·	4.2
COc1ccc(N(C(=O)c2ccco2)S(=O)(=O)c2ccc(F)cc2)cc1	15.7	·	4.6	-6.8	-1.0
Cc1ccc(S(=O)(=O)N(C)C[C@H]2Oc3ccc(NC(=O)CCC(F)(F)F)cc3C(=O)N([C@H](C)CO)C[C@@H]2C)cc1	-18.3	29.3*	-0.6[16.7 µM]	·	48.4*
Cc1ccccc1S(=O)(=O)N1[C@H](C#N)[C@H](c2ccc(C#CC3CCCCC3)cc2)[C@H]1CO	-0.3	7.7	·	·	0.8
Cc1noc(C)c1NC(=O)N(C)C[C@H]1Oc2ccc(NS(=O)(=O)c3cccs3)cc2C(=O)N([C@@H](C)CO)C[C@@H]1C	-22.9	38.5*	-1.0[16.7 µM]	·	-9.0
C[C@H](CO)N1C[C@H](C)[C@H](CN(C)C(=O)c2ccccc2)OCCCC[C@H](C)Oc2ccc(NC(=O)Nc3ccc4c(c3)OCO4)cc2C1=O	·	3.5	2.6[16.7 µM]	·	11.3
CCCCc1nn(-c2cc(Cl)ccc2OC)c2c1C(=O)CC(C)(C)C2	2.1	42.9*	-0.8	-19.6	-17.1
COc1ccc2c3c(n(C)c2c1)[C@@H](CO)N(C(=O)C1CCOCC1)CC31CN(C(=O)C2CC2)C1	·	-0.8	·	·	·
SMILES	C2C12 statin	DENV2 CPE	miR-122 sensor	PvdQ inh	PGC1a acetyl inh
COc1ccccc1C(=O)N1C[C@H]2[C@@H](c3ccccc31)[C@H](CO)N2C(=O)C1CCCCC1	1.2	-6.5	10.0[16.7 µM]	·	-9.6
COc1ccc2c3c(n(C)c2c1)[C@H](CO)N(Cc1nccs1)CC31CN(C)C1	·	-1.4	·	·	4.5
COCC#Cc1ccc2c(c1)O[C@@H](CN(C)C(=O)Nc1ccccc1F)[C@H](C)CN([C@@H](C)CO)S2(=O)=O	-1.3	90.1*	6.7[16.7 µM]	·	-9.1
O=C(C[C@@H]1CC[C@H]2[C@@H](COC[C@H](O)CN2C(=O)c2cnccn2)O1)NCc1ccc(Oc2ccccc2)cc1	-13.0	1.5	3.4[16.7 µM]	·	1.9
C[C@H](CO)N1C[C@H](C)[C@@H](CN(C)Cc2ccc(Cl)c(Cl)c2)Oc2ccc(NC(=O)c3ccncc3)cc2CC1=O	132.8*	-0.2	-3.5[16.7 µM]	·	-4.0
CCc1ccc(C(=O)Nc2cccnc2Oc2ccc(Cl)cc2)cc1	-8.9	1.1	·	-19.0	86.9*
C=CCNC(=O)[C@H]1[C@@H]2C(=O)O[C@@H](c3ccccc3)[C@@H](c3ccccc3)N2[C@@H](c2ccc(O)cc2)[C@]12C(=O)N(C(=O)OCCOC)c1ccc(C#Cc3ccc(OC)cc3)cc12	·	11.1	·	·	4.8
CCCNC(=O)N(C)C[C@@H]1Oc2ncc(-c3ccc(OC)cc3)cc2C(=O)N([C@H](C)CO)C[C@@H]1C	9.8	10.9	3.5[16.7 µM]	·	-7.3
C[C@H](CO)N1C[C@H](C)[C@@H](CN(C)Cc2ccc(C(F)(F)F)cc2)Oc2ccc(NS(C)(=O)=O)cc2CC1=O	58.3	-3.9	-1.7[16.7 µM]	·	-14.8
O=C(NCc1cccc(F)c1)Nc1nnc([C@H]2C[C@H](O)[C@@H](CO)O2)s1	16.6	31.2*	-1.1	·	-11.9
CCC1(c2ccccc2)NC(=O)N(CC(=O)Nc2ccccc2N2CCCCC2)C1=O (centres undefined)	·	-6.9	·	-17.5	-9.0
CN(C)C(=O)c1cccc(-c2ccc3c(c2)[C@H]2[C@H](CCN2C(=O)c2ccncc2)[C@@H](CO)N3C)c1	2.2	-9.3	-0.9[16.7 µM]	·	14.3
CCOC(=O)C1CCCN(C(=O)CSc2nc(C)cc(C)n2)C1 (centres undefined)	0.1	-5.0	-7.9	8.2	4.8
C[C@H](NC(=O)[C@@H]1CCCN1C(=O)OC(C)(C)C)c1ccccc1	·	76.0*	·	·	·
CCC(=O)N1[C@@H]2c3ccc(-c4cccc(F)c4)c(=O)n3C[C@@H]2[C@@H](CO)[C@@H]1C(=O)OC	-1.0	76.5*	0.0[16.7 µM]	·	1.6
CCNC(=O)C[C@@H]1CC[C@H]2[C@H](COc3ccc(NC(=O)NC(C)C)cc3C(=O)N2C)O1	1.5	-5.5	-11.1[16.7 µM]	·	5.7
C[C@H]1CN([C@@H](C)CO)C(=O)Cc2cc(NC(=O)Cc3ccccc3)ccc2O[C@@H]1CN(C)Cc1ccncc1	7.3	23.0*	-5.5[16.7 µM]	·	-3.6
CCCCOc1ccc(C(=O)C(CN2CCOCC2)c2ccccc2)cc1 (centres undefined)	·	·	2.4	-8.2	79.6*
CO[C@H]1CN(C)C(=O)c2ccc(NS(=O)(=O)c3ccc(C)cc3)cc2OC[C@@H](C)N(Cc2nccs2)C[C@@H]1C	-5.1	-2.5	·	·	-3.1
